Source: PubChem BioAssay (several laboratories)
Compounds with a hit are over-represented: about 1.5% of the library has one in this group of screens.
RAD52 inh: RAD52 DNA annealing inhibitors, primary screen, biochemical, FRET, single point, set 2. AID 651710, 2012. 360,000 compounds, 0.46% hits. inhibition, % at 18.7 µM. recombinant RAD52 DNA annealing, FRET fluorescence;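 active = every replicate showing at least 50% inhibition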
miR-122 sensor: miR-122 Renilla sensor signal increase in Huh7, primary screen, miR-122 inhibitor project, cell-based, single point, plate reader | AID 602342, 2012 | 340,000 compounds, 0.3% hits | Huh7 miR-122 Renilla luciferase sensor, 48 h; neutral wells = 0, positive control = 100 | activation (reporter increase), % at 12.5 µM;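 active = mean replicate activation score at least 90 and every replicate individually at or above 90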;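 note: higher luciferase means less miR-122 activity so hits act as miR-122 inhibitors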
DNA FID counter: compounds displacing fluorescent DNA intercalator, primary screen, artefact control for HCV NS3 helicase inhibitor project, biochemical, FID fluorescence. inhibition, % at 7.9 µM. 290,000 compounds, 0.17% hits. DNA fluorescent intercalator displacement; in the data active = inhibition above about 37%;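 note: higher means more ethidium bromide displaced from hairpin DNA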
Glyco luc inh: increase of ERlucT glycosylation luciferase signal, primary screen, N-linked glycosylation inhibitor project, D54 ERlucT cells, luminescence, set 2 | 360,000 compounds, 0.23% hits | D54 ERlucT glycosylation luciferase reporter, 24 h; percent of 100 nM tunicamycin response | AID 588692, 2011 | reporter increase, % at 12.5 µM;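 active = mean luciferase reporter signal, scaled so untreated is 0 and the glycosylation-blocking control 100, at or above a set limit in every replicate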;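 note: luciferase carries N-glycosylation sites so blocking glycosylation raises the light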
NRP1-CendR mod: modulators of CendR peptide binding to NRP-1, primary screen, biochemical, fluorescence polarization, uHTS | FAM-RPARPAR peptide binding to NRP-1 | Neuropilin-1 (Homo sapiens), O14786 | 360,000 compounds, 0.85% hits | inhibition, % at 25 µM | AID 602438, 2012;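 active = inhibition or corrected inhibition above about 18%, plus a signal ratio from 0.5 to 1.5, limit read from the data, passing the limit was not always enough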
RAD54 inh: inhibitors of human RAD54 branch migration, primary screen, biochemical, fluorescence, single point; RAD54 Holliday junction branch migration, FAM/BHQ fluorescence; 360,000 compounds, 0.14% hits; AID 602329, 2012; DNA repair and recombination protein RAD54-like (Homo sapiens), Q92698; inhibition, % at 10.4 µM;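 active = mean normalized replicate activity at least 40 and at least half of replicates scoring 40 or more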;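 note: inhibitors cause a drop in the FAM fluorescence signal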
Target sequence (Q92698 whole entry, looked up): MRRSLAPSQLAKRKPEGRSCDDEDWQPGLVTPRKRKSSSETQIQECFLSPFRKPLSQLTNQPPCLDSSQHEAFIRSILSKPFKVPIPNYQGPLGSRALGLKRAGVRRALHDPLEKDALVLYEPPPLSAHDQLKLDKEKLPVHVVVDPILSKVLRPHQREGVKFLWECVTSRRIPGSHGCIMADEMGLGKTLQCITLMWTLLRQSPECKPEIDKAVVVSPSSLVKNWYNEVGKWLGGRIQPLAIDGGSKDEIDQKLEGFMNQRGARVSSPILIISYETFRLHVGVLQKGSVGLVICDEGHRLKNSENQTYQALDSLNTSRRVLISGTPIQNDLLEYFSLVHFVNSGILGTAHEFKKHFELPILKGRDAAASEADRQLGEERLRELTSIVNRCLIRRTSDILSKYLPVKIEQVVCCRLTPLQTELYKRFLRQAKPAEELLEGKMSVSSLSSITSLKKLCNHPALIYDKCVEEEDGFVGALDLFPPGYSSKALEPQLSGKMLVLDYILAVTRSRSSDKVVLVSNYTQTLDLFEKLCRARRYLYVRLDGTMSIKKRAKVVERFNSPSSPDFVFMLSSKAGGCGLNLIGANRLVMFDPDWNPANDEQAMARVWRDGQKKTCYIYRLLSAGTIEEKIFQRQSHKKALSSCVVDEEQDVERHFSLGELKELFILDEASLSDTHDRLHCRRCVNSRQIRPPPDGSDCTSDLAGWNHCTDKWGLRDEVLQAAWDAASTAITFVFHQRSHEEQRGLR
Hits are given with their value; - = inactive; . = no result given; ! = not active in a repeat.

SMILES	RAD52 inh	miR-122 sensor	DNA FID counter	Glyco luc inh	NRP1-CendR mod	RAD54 inh
CCNC(=O)C1(C)CCCN(C(=O)c2nc(C)oc2C)C1 (configuration not stated)	-	-	.	-	24.5	-
Cn1nc(-c2ccc(N3CCOCC3)c(NS(=O)(=O)c3ccc(Cl)cc3)c2)c2ccccc2c1=O	.	-	-	-	25.5	-
Cc1cccc(C(O)c2ncc(-c3ccccc3F)[nH]2)c1C (configuration not stated)	-	96	.	-	30	-
COc1ccc(C2CC(C(F)(F)F)n3nc(C(=O)O)c(Cl)c3N2)cc1OC (configuration not stated)	.	-	-	-	35	-
CNC(=O)COc1ccc2oc3c(c2c1)CCCC3	-	-	-	-	-	-
COc1cccc(S(=O)(=O)N2CC[C@H]3[C@H](CO)Nc4ccc(Br)cc4[C@H]32)c1	.	-	.	.	.	-
C[C@H](CO)N1C[C@H](C)[C@H](CN(C)Cc2ccc(C(=O)Nc3ccccc3N)cc2)Oc2ccc(NS(=O)(=O)c3ccccc3)cc2C1=O	-	-	.	.	.	-
CCC[C@H](CN[C@@H](CNC)[C@H](C)CC)NCCc1cc(C(F)(F)F)cc(C(F)(F)F)c1	-	-	39	-	-	-
C[C@H](CO)N1C[C@H](C)[C@H](CN(C)S(=O)(=O)c2ccc(F)cc2)Oc2ncc(-c3ccccc3)cc2C1=O	.	-	.	.	.	.
CC(=O)Nc1nc(-c2ccc(-c3ccccc3)cc2)cs1	-	-	.	-	21	-
COc1ccc(-c2csc(N(CCCN(C)C)C(=O)c3ccc(C(C)(C)C)cc3)n2)cc1	-	-	-	-	-	-
CCn1cc(S(=O)(=O)CC(=O)Nc2ccc(C)cc2)c2ccccc21	.	98	-	-	-	-
CCCNC(=O)C[C@@H]1CC[C@@H]2[C@H](COC[C@H](O)CN2C(=O)c2cccnc2)O1	-	-	.	.	.	-
Cc1noc(C)c1NC(=O)N(C)C[C@H]1Oc2ccc(NC(=O)NC3CCCCC3)cc2CC(=O)N([C@H](C)CO)C[C@@H]1C	-	-	.	.	.	-
COc1cccc(S(=O)(=O)N2CC3(CN(C(=O)Nc4cccc(F)c4)[C@H](CO)c4[nH]c5cc(OC)ccc5c43)C2)c1	-	.	.	.	.	.
CC(=O)N1CCSc2ccc(S(=O)(=O)NCCc3ccc(Cl)cc3)cc21	-	94	-	-	-	-
COc1ccc(S(=O)(=O)NC2CCCCC2)cc1C	-	137	-	-	-	-
Cc1ccc(Cl)cc1NC(=S)N(CCCN1CCOCC1)Cc1ccccn1	.	160.3	-	-	-	-
CCOc1ccc(-c2cccc(NS(=O)(=O)c3cc([N+](=O)[O-])ccc3C)c2)nn1	-	130	.	-	-	-
O=C(C[C@H]1C=C[C@H](NC(=O)C2CCOCC2)[C@@H](CO)O1)Nc1ccccc1	-	.	.	.	.	.
Cc1ccc(S(=O)(=O)N(C)C[C@H]2Oc3ccc(NC(=O)Cc4ccccc4)cc3CC(=O)N([C@H](C)CO)C[C@@H]2C)cc1	-	-	.	.	.	-
C[C@H]1CN([C@@H](C)CO)C(=O)c2cc(NC(=O)Cc3ccccc3)ccc2O[C@@H]1CN(C)CC1CC1	-	.	.	.	.	.
O=C(/C=C/c1cn(-c2ccccc2)nc1-c1cccnc1)N1CCCC1	-	.	-	-	-	.
CCCNC(=O)c1ccc(N2CCC3(CC2)CC(c2ccccc2)=NO3)c([N+](=O)[O-])c1	-	.	-	-	-	-
CC(Sc1ncccn1)C(=O)NC1(C#N)CCCCC1 (configuration not stated)	-	-	.	-	26	-
O=[N+]([O-])c1ccc(-n2nnnc2CN2CCCCC2)cc1	-	-	-	-	24	-
Fc1cccc(-c2ccc(C3[C@@H]4CN(Cc5cccnc5)C[C@H]3N4)cc2)c1 (some centres not stated)	55.2!	.	.	.	.	.
